# Menin MLL FP TR – inhibitors of human menin-MLL interaction, mutant MLL peptide; Potency, µM (titrated, usually from 61.6 µM), usual class: inhibitors; AID 1768; actives 0.23% (n = 270,000); O00255; Menin + Texas Red MLL mutant peptide, fluorescence polarization; active = well fitted inhibition curve with a large enough effect in the polarisation, with a control signal flat, not every such curve was filed as active; inconclusive = small, poorly fitted or top-dose-only effect, or effect the other way, or a change in a side signal; inactive = no such curve, though single readings can be large or run the other way; the % refers to the polarisation
# Menin-MLL FL inh – displaces fluorescein MLL peptide from human menin; Fluorescence polarization, fluorescein-MLL peptide displacement from menin; FP activity change, % at 61.4 µM; 290,000 tested, under 10 active; AID 1766; active = well fitted curve in the direction sought with a large enough effect in the polarisation, not every such curve was filed as active; inconclusive = small, poorly fitted or top-dose-only effect, or effect the other way, or a change in a side signal; inactive = no such curve, though single readings can be large or run the other way; the % refers to the polarisation
# PKM2 activator – activators of human pyruvate kinase M2; Potency, µM (titrated, usually from 57.5 µM), most hits filed as activators; purified PKM2, Kinase-Glo ATP luminescence, activation; response scale: 0% is enzyme alone, no compound; P14618; actives 0.34% (n = 260,000); AID 1631; also: nearly all actives have a fitted effect of over 55% in size
# Target sequence (P14618 whole entry, looked up): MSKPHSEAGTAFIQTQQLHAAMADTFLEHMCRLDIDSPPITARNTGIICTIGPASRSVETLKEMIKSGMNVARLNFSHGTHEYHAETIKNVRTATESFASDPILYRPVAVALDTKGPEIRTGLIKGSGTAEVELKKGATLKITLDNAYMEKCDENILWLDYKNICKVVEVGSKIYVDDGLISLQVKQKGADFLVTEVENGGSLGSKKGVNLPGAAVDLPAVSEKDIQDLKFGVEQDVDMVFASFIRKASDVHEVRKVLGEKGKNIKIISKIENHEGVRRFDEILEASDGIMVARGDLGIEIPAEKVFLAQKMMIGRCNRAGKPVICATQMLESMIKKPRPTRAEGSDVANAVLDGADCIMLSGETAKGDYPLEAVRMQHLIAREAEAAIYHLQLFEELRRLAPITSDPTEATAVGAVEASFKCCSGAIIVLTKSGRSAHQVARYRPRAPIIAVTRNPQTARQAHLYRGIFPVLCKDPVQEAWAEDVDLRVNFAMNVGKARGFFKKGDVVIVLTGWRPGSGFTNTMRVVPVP
#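 Purified hPK-M2 (>95% pure) converted ADP (0.1 mM final) to ATP with 0.5 mM PEP in 50 mM imidazole pH7.2, KCl, MgCl2, Tween 20, BSA; 1 h at room temperature. ATP detected by Kinase-Glo luminescence.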
# MLL CXXC-DNA inh – MLL CXXC-DNA interaction inhibition; MLL-CXXC / FITC-HOXA9 DNA fluorescence polarization; Potency, µM (top dose mostly 115 µM), hits mostly inhibitors; actives 0.037% (n = 290,000); AID 2662; active = well fitted inhibition curve with a large enough effect in the polarisation, with a control signal flat, not every such curve was filed as active; inconclusive = small, poorly fitted or top-dose-only effect, or effect the other way, or a change in a side signal; inactive = no such curve, though single readings can be large or run the other way; the % refers to the polarisation
#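 Fluorescence polarization: 7 uM MLL-CXXC (stock) preincubated 5 min with compounds, then 50 nM fluorescein-HOX-A9 DNA (stock) added; 30 min ambient. Buffer 50 mM Tris-HCl pH 7.5, 50 mM NaCl, 1 mM DTT, 0.05% BSA.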
# HeLa viability – reduces HeLa cell viability in PKM2 activator counter-screen; shares compounds with PKM2 activator; HeLa viability, CellTiter-Glo ATP luminescence, 24 h; activity change, negative = cytotoxicity, % at 57.5 µM; 230 tested, under 10 active
# Hits are given with their value; . = inactive; ? = inconclusive; / = no result shown; [ ] = remark or other dose. A selection: hits, their analogues and other compounds. The true share with any hit is near 0.41%. Unless noted, calls follow the shape of the dose curve; as a rule, active = well fitted curve in the direction sought with a large enough effect; inconclusive = small, poorly fitted or top-dose-only effect, or another doubt; inactive = no such curve, though single readings can be large; an effect the other way counts as inactive or inconclusive.
SMILES,Menin MLL FP TR,Menin-MLL FL inh,PKM2 activator,MLL CXXC-DNA inh,HeLa viability
CCNc1ncc2nc(-c3ccc(OC)cc3)c(=O)n(CCC#N)c2n1,.,?,/,/,/
O=C(c1ccc2c(=O)n(Cc3ccco3)c(=S)[nH]c2c1)N1CCN(Cc2ccccc2)CC1,.,.,0.63µM,.,.
CN1CCN(c2ncc3nc(-c4ccccc4)c(=O)n(Cc4ccc(F)cc4)c3n2)CC1,.,.,/,/,/
Cn1c2ccccc2c2cnn(CC(=O)O)c(=O)c21,.,.,.,.,/
COc1cccc(CNC(=O)CCC2CCCN(C(=O)c3cc(C4CC4)[nH]n3)C2)c1 (stereo unspecified),.,.,3.5µM,.,.
CC1=NOC(=O)/C1=C\c1ccc(-c2ccc(Br)cc2C(=O)O)o1,?,?,.,?,/
COc1cc(S(=O)(=O)Nc2ncccc2C)c(OC)cc1Cl,.,.,.,.,/
COCCn1c(-c2ccc(-c3ccccc3Cl)o2)nc2c1c(=O)[nH]c(=O)n2CC(C)C,?,.,28.2µM,.,/
CC(C)OC(=O)[C@@H]1CC[C@H](C)[C@@H](CCCCO)O1,.,.,/,/,/
CC(C)Nc1nc(SC(C)C(=O)Nc2ccccc2)nc(N(C)C)n1 (stereo unspecified),.,.,.,.,/
COc1cc(F)c(S(=O)(=O)N2CCN(S(=O)(=O)c3ccc4c(c3)OCCO4)CC2)c(F)c1,/,/,/,/,.
Cc1cc2c(s1)c1cnn(Cc3ccc(C(F)(F)F)cc3F)c(=O)c1n2C,/,/,/,/,.
C=C(C(C)=O)C(O)c1cccc(Br)c1 (stereo unspecified),.,.,/,/,/
O=S(=O)(Nc1ccc2c(c1)OCCO2)c1c(F)cccc1F,.,.,.,.,/
COc1ccc(S(=O)(=O)N2CCN(S(=O)(=O)c3ccc4c(c3)OCCO4)CC2)cc1,.,.,0.22µM,.,?
NS(=O)(=O)c1ccc(Cl)c(S(N)(=O)=O)c1,.,.,/,.,/
COc1ccc2c(c1-c1c3c(cc(Br)c1OC)CCCC3)CCCC2,.,.,/,/,/
O=S(=O)(c1ccc2c(c1)OCCO2)N1CCN(S(=O)(=O)c2cccc[n+]2[O-])CC1,/,/,/,/,.
CC(C)c1cc(=O)oc2c3c4c(cc12)CCCN4CCC3,.,?,.,?,/
COc1ccc(S(=O)(=O)N2CCC(C(=O)N[C@@H](C)C(=O)NCc3cccc(OC)c3)CC2)cc1,/,/,/,.,/
CN(C)c1ncc2nc(-c3ccc(F)cc3)c(=O)n(C[C@H]3CCCO3)c2n1,.,.,/,/,/
COc1ccc(S(=O)(=O)N2CCN(S(=O)(=O)c3ccc(OC)cc3)CC2)cc1,/,/,/,/,.
O=C(NCc1cc(F)cc2c1OCCO2)[C@H]1C[C@@H]1[C@H](NP(=O)(c1ccccc1)c1ccccc1)c1ccccc1,.,.,.,/,/
O=S(=O)(c1ccc2c(c1)OCCO2)N1CCN(S(=O)(=O)c2c(F)ccc(O)c2F)CC1,/,/,/,/,.
C=CCc1cccc(CNc2nc3ccccc3n2CC)c1O,?,.,?,.,/
SMILES,Menin MLL FP TR,Menin-MLL FL inh,PKM2 activator,MLL CXXC-DNA inh,HeLa viability
COCC(=O)N1CCCC(CNS(=O)(=O)c2ccc(OC)cc2)C1 (stereo unspecified),.,.,.,.,/
COc1ccc(Br)cc1S(=O)(=O)Nc1ncccc1C,.,.,6.3µM,.,.
O=S(=O)(c1ccc2c(c1)OCCO2)N1CCN(S(=O)(=O)c2ccccc2F)CC1,/,/,/,/,.
C=CCc1cccc(CNc2nc3ccccc3n2CCC)c1O,?,.,28.2µM,.,/
Cc1cc2c(s1)c1cnn(Cc3ccc(-c4ccccc4)cc3)c(=O)c1n2C,/,/,/,/,.
Cc1cc2c(s1)c1cnn(Cc3ccc(C)c(F)c3F)c(=O)c1n2C,/,/,/,/,.
Cc1nc2cnc(N3CCNCC3)nc2n(C2CC2)c1=O,.,.,/,/,/
O=C1C(=O)N(CCCc2ccccc2)c2ccccc21,.,.,?,.,/
Cc1ccc(NS(=O)(=O)c2ccc3c(c2)NC(=O)CCS3)cc1C,/,/,/,.,/
COc1ccc(S(=O)(=O)N2CCCCCC2)cc1,.,.,.,.,/
Cc1cc(C(=O)N/N=C\c2cc(C(C)(C)C)ccc2O)n[nH]1,/,/,.,.,/
C=C(C)C(=O)/C=C/CCC/C=C/C(=O)OCC,.,.,/,/,/
O=C(O)C(Cc1ccccc1)N1C(=O)c2ccccc2C1=O (stereo unspecified),.,.,.,.,/
O=CCCCC=O,.,.,/,.,/
O=S(=O)(NCCCCCNS(=O)(=O)c1ccccc1)c1ccccc1,.,.,1.4µM,.,.
Cc1ccc(NS(=O)(=O)c2ccc3oc(=O)ccc3c2)cc1Cl,?,.,1µM,.,.
COc1ccc(-c2cccc(C3C4C=CCCC4(C)C(=O)N3Cc3ccccc3)c2)cc1 (stereo unspecified),.,.,/,/,/
C=CC[C@@H]1C=C[C@H](O/N=C2\c3cc(OC)ccc3O[C@H](c3cccc(OC)c3)[C@H]2O)[C@H](CO)O1,.[11.7 µM],.[11.7 µM],/,/,/
CC(C)=CCC/C(C)=C/CO/N=C1/C[C@@H](O)[C@@H](O)[C@@H]2[C@@H]3C(=O)N(Cc4ccc5c(c4)OCO5)C(=O)[C@H]3CC[C@@H]12,.[11.7 µM],.[11.7 µM],/,/,/
Cn1c2cc([N+](=O)[O-])sc2c2cnn(Cc3ccccc3F)c(=O)c21,/,/,/,/,.
CC1CC=CC2C1C(=O)N(Cc1ccccc1)C2c1ccc(/C=C/c2ccccc2)cc1F (stereo unspecified),.,.,/,/,/
Cc1cc2c(s1)c1cnn(Cc3cccc(F)c3F)c(=O)c1n2C,/,/,/,/,.
Cn1c2cc(C#N)sc2c2cnn(Cc3ccccc3F)c(=O)c21,/,/,/,/,.
Cc1cc(-c2ccc(N=Nc3ccc4c(S(=O)(=O)O)cc(S(=O)(=O)O)c(N)c4c3O)c(C)c2)ccc1N=Nc1ccc2c(S(=O)(=O)O)cc(S(=O)(=O)O)c(N)c2c1O,?,?,/,.,/
Cc1ccc(NS(=O)(=O)c2ccc3c(c2)CCC(=O)N3)cc1C,.,.,0.79µM,.,?
SMILES,Menin MLL FP TR,Menin-MLL FL inh,PKM2 activator,MLL CXXC-DNA inh,HeLa viability
O=c1c2ccccc2sn1-c1ccc(S(=O)(=O)N2CCCC2)cc1,?,.,1.4µM,.,.
Cc1ccccn1,.,.,/,.,/
O=c1[nH]c(Cn2nnc(-c3ccccc3)n2)nc2scc(-c3ccccc3)c12,?,.,14µM,.,.
COc1ccc(C(=O)N2CCC3(CCN(C)CC3)CC2)cc1,.,.,/,/,/
COc1ccc(S(=O)(=O)NCC2CCCN(C(=O)c3ccccc3)C2)cc1 (stereo unspecified),.,.,2.5µM,.,.
Cc1cc2[nH]c3c(=O)n(Cc4ccccc4F)ncc3c2s1,/,/,/,/,.
O=S(=O)(c1cccc(F)c1)N1CCN(S(=O)(=O)c2ccc3c(c2)OCCO3)CC1,/,/,/,/,.
Cc1ccsc1/C=C1/C(=O)NN(c2ccccc2)C1=O,?,.,.,?,/
O=S(=O)(c1ccccc1F)N1CCN(c2nc3ccccc3s2)CC1,.,.,.,?,/
N#CC(C#N)=C1c2cc(S(N)(=O)=O)ccc2-c2ccc(S(N)(=O)=O)cc21,.,.,0.71µM,.,.

# Screening data: PubChem, National Center for Advancing Translational Sciences (NCATS)
